# Sampled rows, rich in hits. Any-hit rate of the full collection: about 13%.
# USP8 block: blocks human USP8 ubiquitin-rhodamine cleavage | P40818 | AID 1645853 | inhibition, % at 20 µM | hit rate 4.2% among 47,000 | purified USP8, Ub-rhodamine cleavage fluorescence, 30 min
# USP7 inh: blocks human USP7 ubiquitin-rhodamine cleavage; purified USP7, Ub-rhodamine cleavage fluorescence; inhibition, % at 20 µM; hit rate 0.3% among 47,000; AID 1645854
# USP30 block: human USP30 deubiquitinase inhibition. purified USP30, Ub-rhodamine cleavage fluorescence. inhibition, % at 25 µM. hit rate 5.3% among 47,000. AID 1645860
# USP10 inh: inhibitors of human USP10 deubiquitinase; Q14694; purified USP10, Ub-rhodamine fluorescence, 60 min; inhibition, % at 20 µM; hit rate 1.1% among 47,000; AID 1645856
# USP17 inh: blocks human USP17 ubiquitin-rhodamine cleavage; hit rate 6.5% among 47,000; A8MUK1; inhibition, % at 50 µM; purified USP17, Ub-rhodamine cleavage fluorescence, 3 h; AID 1645855
# Target sequence (A8MUK1 whole entry, looked up): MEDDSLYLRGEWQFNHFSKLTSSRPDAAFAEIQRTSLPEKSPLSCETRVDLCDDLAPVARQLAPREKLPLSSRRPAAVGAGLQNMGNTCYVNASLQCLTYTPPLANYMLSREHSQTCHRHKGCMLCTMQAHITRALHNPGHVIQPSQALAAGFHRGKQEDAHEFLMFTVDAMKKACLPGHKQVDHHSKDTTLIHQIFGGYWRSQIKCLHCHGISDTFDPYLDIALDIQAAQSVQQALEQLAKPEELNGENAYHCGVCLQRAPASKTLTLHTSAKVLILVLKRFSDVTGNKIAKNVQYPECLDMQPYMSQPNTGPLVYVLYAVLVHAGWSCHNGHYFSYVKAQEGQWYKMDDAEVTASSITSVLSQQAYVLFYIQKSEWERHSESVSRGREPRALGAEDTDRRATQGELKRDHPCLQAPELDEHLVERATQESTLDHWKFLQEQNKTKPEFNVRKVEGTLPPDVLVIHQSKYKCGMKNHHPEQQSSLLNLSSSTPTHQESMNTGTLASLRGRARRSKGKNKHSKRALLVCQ
# USP28 inh: blocks human USP28 ubiquitin-rhodamine cleavage | Q96RU2 | purified USP28, Ub-rhodamine cleavage fluorescence, 30 min | inhibition, % at 25 µM | hit rate 3% among 47,000
# Numbers without * were called inactive; i = inactive; · = no result shown. Rule as the data show it: active = inhibition above about 30%; inactive = the rest.
SMILES,USP8 block,USP7 inh,USP30 block,USP10 inh,USP17 inh,USP28 inh
CCN1CCN(c2ncc(C(=O)NCc3ccc4c(c3)OCO4)c(C)n2)CC1,3,-3,-21,-5,-5,-3
O=S(=O)(c1ccccc1)N1CCCN(CCn2cccn2)CC1,0,3,14,-3,3,18
O=C(/C=C/c1ccco1)c1cccc([N+](=O)[O-])c1,50*,·,3,32*,83*,46*
Cc1ccc(-c2cc(C(=O)N3CCc4ccccc4C3)nn2C2CCS(=O)(=O)C2)cc1 (centres undefined),8,3,31*,9,9,16
COCC(=O)N1CCCCCC1C1CCN(c2ccc(C#N)cn2)CC1 (centres undefined),4,-24,29,-2,0,16
Cc1ccc(-n2nnc(C(=O)Nc3ccccc3O)n2)cc1,-39,-16,-176,-2,-63,-170
COC(=O)c1ccccc1NC(=O)CSc1nnc(CNc2ccc(F)cc2)n1CC1CCCO1 (centres undefined),96*,-4,6,9,90*,10
CCOC(=O)c1cn(C2CC2)c2cc(N3CCNCC3)c([N+](=O)[O-])cc2c1=O,-125,9,58*,0,-7,36*
COc1ccc(/C=C(\C#N)c2cccs2)c(OC)c1OC,5,-3,0,-5,13,3
N#Cc1ccc(-c2ccc(S(=O)(=O)C3CCN(Cc4cccc(C(F)(F)F)c4)CC3)cc2)cc1,-13,-21,-141,-4,-37,-22
CCOc1ccc(NC(=O)Cn2c(=O)n(CC(=O)NCc3ccc(C)cc3)c(=O)c3sccc32)cc1,30,14,70*,18,·,15
COc1ccccc1-c1cc2c(=O)n(Cc3nc(-c4ccccc4C)no3)ccn2n1,-11,11,47*,4,-4,-2
COc1ccc(CNC(=O)C2(C)Cn3nc(C)cc3C(=O)N2c2ccc3c(c2)OCCO3)cc1 (centres undefined),0,-1,11,-2,-1,7
O=C(Nc1nc2c(s1)CCC2C(=O)NCc1ccncc1)c1ccccc1 (centres undefined),-25,-21,-39,-9,-14,-16
COc1ccc(Nc2nnc(Cc3ccc(Cl)cc3)c(=O)[nH]2)cc1,92*,28,4,39*,-3,-8
CCOC(=O)C1(Cc2cc(-c3ccccc3F)no2)CCN(Cc2cccc(O)c2)CC1,0,8,7,12,·,11
Cc1ccc(C(=O)CCC(=O)OCC(=O)c2ccc3[nH]c(=O)[nH]c3c2)cc1,4,2,34*,7,55*,52*
COc1ccc(-n2ccnc(SCc3ccc(Cl)cc3)c2=O)cc1,0,2,15,12,33*,36*
O=C(NC(Cc1ccccc1)c1nc2ccccc2[nH]1)c1ccccn1 (centres undefined),-40,0,-11,-3,-16,57*
CCc1ccccc1NC(=O)CSc1nnc(-c2ccccn2)n1-c1ccc(C)cc1,10,-4,35*,5,2,8
Cc1ccc2c(c1)c(C)c(C)n2CC(O)CN1CCN(CCO)CC1 (centres undefined),-7,-10,-108,-9,-26,-38
COc1cccc(NC(=O)CNc2cc(C)nc3nc(-c4cccnc4)nn23)c1,-24,-6,-85,-8,-36,-28
Cc1cc(Nc2cccc(C(=O)Nc3ccccc3C)c2)n2nc(-c3cccnc3)nc2n1,-12,0,46*,2,8,25
Cc1ccc(NC(=O)c2ccc3nn(CC(=O)Nc4ccc(F)cc4F)c(=O)n3c2)cc1,57*,17,10,3,68*,-25
COc1cc(NC(=O)Cc2ccc3c(c2)OCCO3)c(OC)cc1Cl,49*,15,45*,21,28,22
SMILES,USP8 block,USP7 inh,USP30 block,USP10 inh,USP17 inh,USP28 inh
CCN1CCN(c2ncc(-c3cc(=O)[nH]c(Nc4nc(C)c5cc(C)ccc5n4)n3)c(C)n2)CC1,14,5,17,0,11,10
O=S1(=O)Cc2cnc(NCC3CC3)nc2[C@H]2CN(Cc3ccccc3)C[C@H]21,-14,-15,-138,-5,-34,-23
CC(NC(=O)c1ccccc1)c1nc(-c2ccc(S(=O)(=O)N3CCCC3)cc2)no1 (centres undefined),12,6,17,13,43*,16
Cc1c(-c2nsc(NC(=O)c3ccc(Cl)cc3)n2)nnn1-c1ccccc1F,86*,21,86*,43*,39*,64*
COc1ccc(Cl)cc1NC(=O)c1ccc(S(=O)(=O)N2CCCCC2)cc1,6,-134,-2,8,-14,-1
O=C(COc1ccc2c(c1)CCC2)Nc1ccc2c(c1)CCC2,7,0,17,14,59*,13
CN1CCN(C2(CNC(=O)COc3ccccc3[N+](=O)[O-])CCCCC2)CC1,-153,-11,-15,-4,-24,-8
Cc1cc2nc(C3CCN(C(=O)c4ccn(C)n4)CC3)cc(=O)n2[nH]1,-60,8,-14,0,-26,-2
COc1ccc(NC(=O)c2nnn(-c3ccccc3)c2C)cc1OC,1,1,0,-4,-4,56*
O=C1c2ncccc2N(S(=O)(=O)c2cccc(F)c2)C[C@@H]2C[C@]12c1ccccc1,10,1,2,-1,0,3
COc1c2c(cc3c1C(C(=O)Nc1ccc(C)c(C)c1)N(C)CC3)OCO2 (centres undefined),-24,0,-8,-1,-12,-8
COc1cccc(CNC(=O)c2ccc3c(=O)nc4c(-c5cccc(C)c5)n[nH]n4c3c2)c1,43*,5,-68,5,-56,-28
COc1cccc(CN2CCCn3c(nc4ccccc43)C2)c1,2,-2,1,1,-7,-8
Cc1ccc(OCC(=O)Nc2cccc(-c3nc4ncccc4o3)c2)c(C)c1,0,7,59*,0,20,16
CC(NC(=O)Cc1cccc2ccccc12)c1ccc(Cl)cc1 (centres undefined),7,-63,-11,1,3,12
CCOC(=O)N1CCN(c2ccc3c(cc2=O)[C@@H](NC(C)=O)CCc2cc(OC)c(OC)c(OC)c2-3)CC1,28,-1,-5,-4,3,-1
Cc1ccc(NCc2cc3c(C(C)(C)C)nn(-c4ccc(Cl)cc4)c3[nH]c2=O)cc1,84*,7,-58,15,62*,23
COc1ccccc1C(=O)N1CCN(c2nc(-c3ccc(Cl)cc3)no2)CC1,7,-15,5,-3,3,3
COc1ccc2nc(Nc3ncc4c(n3)CCCC4=O)nc(C)c2c1,13,0,52*,-1,38*,13
COc1ccc(-n2nc(C)c3c2NC(=O)CC3C(=O)c2ccc3c(c2)OCO3)cc1 (centres undefined),7,1,39*,1,16,4
O=C(NC1CC1)c1ccc2c(=O)n(-c3ccc(F)cc3)cnc2c1,62*,-7,-10,-1,20,-20
COc1ccc(CCn2c(-c3ccccc3)nc3c(c(=O)c4ccccc4n3C)c2=O)cc1,10,4,-50,0,-61,-16

# Screening results as filed in PubChem BioAssay.
